Most compounds without a hit are left out; they make up all but 19% or so of the library.
HT1080 IDH1KD tx: qHTS for induction of synthetic lethality in tumor cells producing 2HG: qHTS for the HT-1080-IDH1KD cell line | HT-1080 IDH1 knockdown viability, ATP luminescence, 48 h | Potency, µM (top dose mostly 46.1 µM), without a hit: at the highest dose activity, negative = toxicity, usual class: cytotoxic | 360,000 tested, 2% active | AID 686971, 2013;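 further: potency means the concentration at half of the fitted maximal effect; 0% = DMSO wells and -100% = cell-free medium wells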
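CellTiter-Glo luminescence after 48 h compound exposure at 37 degrees C of IDH1-knockdown HT-1080 cells in 5% FBS RPMI. %Activity scaled between DMSO wells and cell-free media wells, with curves fitted and assigned curve classes.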
ELG1 repair inh: qHTS screen for small molecules that inhibit ELG1-dependent DNA repair in human embryonic kidney (HEK293T) cells expressing luciferase-tagged ELG1 | HEK293T ELG1-luciferase reporter, luminescence, 16 h; DNA damage induced by 5-fluorouridine | Potency, µM (doses to about 46.1 µM), for the others: at the highest dose activity change, negative = inhibition, usual class: inhibitors | 330,000 tested, 2.3% active; further: potency means the concentration at half of the fitted maximal effect; nearly all actives have a fitted effect of over 55% in size
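5-Fluorouridine DNA damage + compound/DMSO, 2,000 cells/well, 16 h, 37 °C/5% CO2. ONE-Glo, 30 min RT, luminescence. Readout = decrease in reporter signal.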
HT1080-NT tox: qHTS for induction of synthetic lethality in tumor cells producing 2HG: qHTS for the HT-1080-NT fibrosarcoma cell line; HT-1080-NT fibrosarcoma viability, CellTiter-Glo ATP luminescence, 48 h; Potency, µM (titrated, usually from 46.1 µM), without a hit: at the top dose activity, negative = less viability, hits mostly cytotoxic; 360,000 tested, 1.6% active;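 further: NT is the 2HG producing partner of a matched IDH1 knockdown line; potency means the concentration at half of the fitted maximal effect; 0% = DMSO-treated cells and -100% = media-only wells without cells; nearly all actives have a fitted effect of over 55% in size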
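HT-1080-NT fibrosarcoma cells (2HG-overproducing), 750 cells/well in RPMI with 5% FBS, dosed after 2 h and incubated 48 h at 37C. CellTiter-Glo luminescence normalized to DMSO and no-cell wells; concentration-response curves fitted and classed.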
IL1B secr inh: qHTS for Inhibitors of Inflammasome Signaling: IL-1-beta AlphaLISA Primary Screen; AID 743279, 2014; 360,000 tested, 4.7% active; activity change, % at 57.5 µM; THP-1 LPS/ATP IL-1B secretion, AlphaLISA, 16 h; hits give low values; in the data active means activity change below about -50%; inconclusive means mostly about -30% to -49%
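THP-1 cells pretreated 1 hr with compounds (up to 57.5 uM final), then stimulated with LPS (250 ng/mL final) plus ATP (1.25 mM final); secreted IL-1B measured by AlphaLISA after 16 hr, decreased signal indicating inhibition.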
DT40 TDP1 CPT: qHTS for Inhibitors of human tyrosyl-DNA phosphodiesterase 1 (TDP1): qHTS in cells in presence of CPT; 420,000 tested, 12% active; chicken DT40 Tdp1-/-;hTDP1 cells + 20 nM CPT, ATP luminescence, 48 h; Potency, µM (highest dose often 46.2 µM), for the others: top-dose activity change, negative = growth inhibition, hits mostly inhibitors; AID 686979, 2013; further: potency means the concentration at half of the fitted maximal effect; nearly all actives have a fitted effect of over 55% in size
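Chicken DT40 Tdp1-/- cells complemented with human TDP1, 400 cells/well, exposed to compounds plus 20 nM camptothecin for at least 48 h at 37 C; viability read as ATP content by CellTiter-Glo luminescence.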
DT40 TDP1 no CPT: qHTS for Inhibitors of human tyrosyl-DNA phosphodiesterase 1 (TDP1): qHTS in cells in absence of CPT. DT40 Tdp1-/- hTDP1 cells, no CPT, ATP luminescence, 48 h. Potency, µM (doses to about 46.2 µM), inactives show at the top dose activity change, negative = growth inhibition, actives largely listed as inhibitors. 420,000 tested, 15% active. AID 686978, 2013; further: potency means the concentration at half of the fitted maximal effect; nearly all actives have a fitted effect of over 55% in size
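Readout: luminescence from CellTiter-Glo after 30 min in the dark at RT. Cells: DT40 Tdp1-/- with stable hTDP1, 400/well. Exposure: compounds alone, ≥48 hr, 37 °C.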
Active calls of the source: *; ? = inconclusive; · = no result given; ! = a repeat was not active; [ ] = dose if it differs, or a comment. Unless noted, the call rests on the fitted dose curve; in most records, active means well fitted curve in the direction sought with a large enough effect; inconclusive means small, poorly fitted or top-dose-only effect, or another doubt; inactive means no such curve, though single readings can be large; an effect the other way counts as inactive or inconclusive. Unless noted, on the % scale 0 is the no-effect control and ±100 the full control effect.

SMILES	HT1080 IDH1KD tx	ELG1 repair inh	HT1080-NT tox	IL1B secr inh	DT40 TDP1 CPT	DT40 TDP1 no CPT
CC(=O)Oc1ccc(Cn2c(C)c(C(=O)NCCC#N)sc2=O)cc1	26%	·	6%	42	?	?
Cc1cc(/C=C2\NC(=O)NC2=O)c(C)n1-c1ccc(N2CCOCC2)cc1	21%	?	18%	-6	?	21µM*
COC(=O)c1sccc1NC(=O)CSc1ccccc1NS(=O)(=O)c1ccc(F)cc1	-9%	-15%	-5%	18	-5%	-7%
Cc1cccc(OCC(=O)Nc2ccc3c(c2)N(C)C(=O)c2ccccc2S3)c1	·	·	·	·	10µM*	10µM*
COc1ccc(COC(=O)c2ccc(Cl)c(S(=O)(=O)N3CC(C)OC(C)C3)c2)cc1 (stereo not drawn)	-9%	?	-4%	2	?	?
Cc1cccc(C)c1-n1nnnc1C(c1cccs1)N1CCN(C/C=C/c2ccccc2)CC1 (stereo not drawn)	?	·	?	-15	?	?
O=C(NCc1ccccn1)c1ccccc1OCc1ccccc1Cl	1%	·	-2%	13	?	?
CCc1cccc(C)c1NC(=O)CSc1nnc(N)s1	·	·	·	·	-3%	-6%
O=C1C2C3C=CC(C3=C3CCCCC3)C2C(=O)N1c1ccccc1 (stereo not drawn)	24%	-12%	23%	-17	?	13µM*
Cc1c2cnn(CC(=O)N3CCN(c4ncccn4)CC3)c(=O)c2c(C)n1Cc1ccc(F)cc1	·	-12%	·	·	·	·
Cc1ccc(S(=O)(=O)N(C)C[C@@H]2OCCCC[C@H](C)Oc3ccc(NC(=O)Nc4ccc(F)cc4)cc3C(=O)N([C@H](C)CO)C[C@H]2C)cc1	-26%	·	-20%	-29	13µM*	7.3µM*
CC(=O)NC(CC(=O)Oc1ccc(C)cc1Br)c1ccccc1 (stereo not drawn)	9%	-3%	9%	-6	17%	8%
O=C1C=C(c2ccccc2Oc2ccccc2)C[C@@H](c2ccc3c(c2)OCO3)C1	-4%	6.5µM*	-13%	-58*	16µM*	?
O=C(/C=C/c1c(Cl)cccc1Cl)n1cccn1	?	-19%	?	-52*	?	16µM*
NC(=O)CN1CCN(S(=O)(=O)c2ccc(Cl)cc2)CC1	11%	-13%	7%	-6	20%	1%
Cc1nn(-c2ccccc2)c(OC(=O)c2ccccc2Br)c1S(=O)(=O)c1ccccc1	·	·	·	·	-11%	-20%
Cc1ccc(CCSc2ccc(C(C)C)cc2)cn1	0%	22%	-1%	-59*	?	26µM*
CN(C(=O)c1cccs1)c1ccc(OCC(=O)N2CCC(C(N)=O)CC2)cc1	-4%	15µM*	?	24	?	?
Cc1ncc2c(c1CNC(=O)c1cncs1)CCN(C(=O)c1ccc(C(C)(C)C)cc1)C2	·	·	·	·	13%[9.04 µM]	?
Cc1cc(NC(=O)CSc2nnc(-c3ccc(O)cc3)o2)no1	4%	?	9%	0	7%	-2%
O=C(NC1CCC(=O)N(CCOc2ccccc2)CC1)OCc1ccccc1 (stereo not drawn)	10%	-1%	10%	0	?	11µM*!
CCOC(=O)c1ccc(NC(=O)NCCN2CCCCC2)cc1	-2%	0%	7%	11	-11%	-4%
COc1cc(/C=N/NC(=O)C(N)=O)ccc1OCC(=O)N1C(C)CCCC1C (stereo not drawn)	8%	-21%	0%	-26	-15%	-12%
O=C(Cc1cccc2ccccc12)N/N=C1\CCCc2ccccc21	-22%	?	-14%	22	?	16µM*
CCC(Oc1ccccc1)C(=O)Nc1nnc(S(=O)(=O)N(CC)CC)s1 (stereo not drawn)	·	·	·	·	-29%	-24%
SMILES	HT1080 IDH1KD tx	ELG1 repair inh	HT1080-NT tox	IL1B secr inh	DT40 TDP1 CPT	DT40 TDP1 no CPT
COc1cccc(/C=N/Nc2ccc([N+](=O)[O-])cn2)c1O	1.2µM*	?	0.65µM*	-76*	3.3µM*	2.9µM*
O=[N+]([O-])c1cccc(-c2ccc(SCc3cccnc3)nn2)c1	?	17%	-22%	-80*	?	?
C=CCNC(=S)N/N=C/c1ccc(-c2ccc(Cl)cc2Cl)o1	?	·	?	3	5.2µM*	5.8µM*
CCOc1cc(CNC(=O)C2CCN(c3nc4ccccc4[nH]3)CC2)cc(OCC)c1OCC	·	·	·	·	21µM*	16µM*
O=C(Nc1ccccc1Cl)C1CCN(c2nc3ccccc3nc2C(F)(F)F)CC1	·	·	·	·	?	-23%
COc1ccc(-n2nnc(C(=O)Nc3ccccc3F)c2N)cc1	·	·	·	·	-15%	-11%
CN(C)c1ccc(N=Nc2ccccc2C(=O)OCC(=O)N(C)c2ccccc2)cc1	1%	13µM*	-1%	-3	21µM*	?
CCN(C(=O)CCNC(=O)Cn1cnc2ccccc2c1=O)c1cc(OC)ccc1OC	·	·	·	·	-18%	1%
O=C1NC(=Nc2ccccc2)SC1(CO)CO	-3%	-2%	-2%	5	-9%	-1%
CC(=O)N1c2ccccc2C(=O)C1N1CCN(c2cccc(C)c2C)CC1 (stereo not drawn)	·	·	·	·	-15%	-20%
O=C(NCCc1c[nH]c2ccccc12)c1cc([N+](=O)[O-])cc([N+](=O)[O-])c1	-3%	6%	-2%	16	?	-9%
CC(C)(C)n1ncc2c(=O)n(CC(=O)c3ccc(Cl)cc3)cnc21	0%	?	-11%	-9	23µM*	23µM*
CC(=O)c1cccc(NC(=O)c2ccc(-c3c(C)noc3C)c3ccoc23)c1	?	·	25%	77	16µM*	?

Assay outcomes from PubChem BioAssay.
